Laboratory results from ChEMBL document CHEMBL4513216, “Probing the Open Global Health Chemical Diversity Library for Multistage-Active Starting Points for Next-Generation Antimalarials” (ACS Infect Dis, 2020).
Out of some 69,000 compounds screened, about 8,600 (12%) showed an effect of 50% or more. For the sample, strong results were picked, then their nearest neighbours and some compounds at random.

System: Plasmodium berghei
Assay: Screen against P. berghei liver stage (PbLuc), transformed with Luciferase, at 10uM
Format: functional, HepG2
Conditions: tested at 10 uM

| SMILES | INHIBITION [%] |
| --- | --- |
| COc1cccc(-c2noc(CN3CCOCC3C)n2)c1 (configuration not stated) | -7.35 |
| COc1ccc(-n2cnnc2SCCC#N)cn1 | 33.4 |
| Cc1noc(C)c1CN(C)Cc1nc(N)c2ccccc2n1 | 20.9 |
| CCN(CC1CCOC1)C(=O)c1ccccc1N1CCOCC1 (configuration not stated) | 26.8 |
| O=C(NC[C@]12COC[C@H]1CN(Cc1cccs1)C2)c1ccsc1 | 20.5 |
| CC1CN(CC(=O)Nc2ccncc2)CCN1c1nccs1 (configuration not stated) | 21.6 |
| CNc1cc(CNC(=O)c2ccccc2OC)nc(-c2ccncc2)n1 | 23.4 |
| N#CCC1CC(c2ccc(F)cc2)=NO1 (configuration not stated) | 12.6 |
| CCc1nc(CN(C)C2CCN(Cc3nnc(C4CCC4)o3)C2)no1 (configuration not stated) | 21.5 |
| CC(C)Cc1nc(CN2CCc3onc(-c4cccc(F)c4)c3C2)no1 | 82.5 |
| Cc1nn(-c2ccc(C(=O)O)cc2)c2c1C(CC(C)C)SCC(=O)N2 (configuration not stated) | 10.6 |
| CC(C)NC(=O)CNC(=O)c1csc(Cc2ccccc2F)n1 | -20.6 |
| C1CC(NCc2nnc(C3CC3)o2)CN(Cc2noc(C3CC3)n2)C1 (configuration not stated) | -19.9 |
| CCOC(C)c1noc(CN2CCNCC2)n1 (configuration not stated) | 31.2 |
| CN(C(=O)Cc1ccc(NC(=O)NC2CCC2)cc1)c1ccccc1 | 55.3 |
| CCc1cc(NCc2cccnc2N2CCCCC2)n2ncnc2n1 | 36.2 |
| CC1CCN(Cn2nc(-c3ccc(F)cc3)oc2=O)CC1 | 9.25 |
| CC(C)C1CN(S(=O)(=O)C2CC2)CCCN1Cc1ccc(F)cc1 (configuration not stated) | 45.6 |
| Cc1cc(CN(C)C(=O)C(c2ccccc2F)N(C)C)ccn1 (configuration not stated) | 30 |
| CCCC(=O)N1CCc2nc3cc(OC)c(OC)cc3c(=O)n2CC1 | 44.1 |
| CNC(=O)c1cc2c(nc1N(C)C)CCN(C)CC2 | 13.3 |
| O=S(=O)(NCc1ccc(S(=O)(=O)N2CCCC2)s1)c1cc(Cl)cc(Cl)c1 | 40.6 |

| SMILES | INHIBITION [%] |
| --- | --- |
| CC(C)(C)c1ncc(C(=O)NCCNc2ncccn2)s1 | -39.3 |
| N[C@@H]1CC[C@H](C(=O)NCc2ccc3nonc3c2)C1 | 0 |
| Cn1c(CN2CCOC(CNc3cccnn3)C2)nnc1C1CC1 (configuration not stated) | -16 |
| CCS(=O)(=O)CCNC(=O)c1ccc(-c2ccc(C)cc2)cc1F | 8.47 |
| Cn1nccc1-c1ncc2c(c1C(=O)O)CCN(Cc1ccccc1)C2 | 58.7 |
| O=C(C1CCC1)N1CCC(C2CCN(Cc3ccc(Cl)cc3)C2)CC1 (configuration not stated) | 55.6 |
| Cc1nc[nH]c1C(=O)N1CCCC2(CN(C)C(=O)O2)C1 (configuration not stated) | 3.69 |
| Cc1noc2nc(C3CCN(Cc4ccncc4)CC3)cc(C(F)F)c12 | 44.9 |
| CC(=O)N1CCCC(c2nc(N(C)C)ncc2-c2cccc(F)c2)C1 (configuration not stated) | 74.9 |
| Cc1nnc(N2CC[C@@H](OCC3CC3)[C@@H](Cc3ccccc3)C2)s1 | 92.5 |
| Cc1ccc(CN(C)Cc2ncc(C(C)(C)C)o2)o1 | 46.4 |
| CS(=O)(=O)N[C@@H]1CN(C(=O)c2ccccn2)[C@@H]2CCCO[C@@H]21 | 37.5 |
| Cc1cc(C(=O)Nc2cc(C3CC3)n[nH]2)c2c(C)nn(C)c2n1 | 0.991 |
| c1cncc(COC[C@H]2CC[C@H]3[C@H](CCN3Cc3nccs3)O2)c1 | 39.2 |
| CN(c1ccc(CNc2c(Cl)cccc2C#N)cc1)S(C)(=O)=O | 36.9 |
| O=C(Cn1cccc1)NCC1CCN(Cc2cc3ccccc3[nH]2)C1 (configuration not stated) | 46.7 |
| Cn1cc(CN2CCC3(CCCCN3S(C)(=O)=O)CC2)cn1 | 27.6 |
| Cc1cc(Oc2ccccc2)nc(C2CCCCN2)n1 (configuration not stated) | 16.5 |
| CCc1nnsc1C(=O)N1CCCC1c1c(C)nn(C)c1OC (configuration not stated) | -25.8 |
| COc1ccccc1C1(O)CCCN(C(=O)c2csc(C(C)=O)c2)C1 (configuration not stated) | 36 |
| CC(C)NC(=O)C1CN(C(=O)N2CCCC2)CC12CCOCC2 (configuration not stated) | 22.7 |
| CN(C)CCN(C)C(=O)Cn1cccc2cc(-c3ccc(F)cc3)nc1-2 | 26.7 |

| SMILES | INHIBITION [%] |
| --- | --- |
| CC(C)n1nc(CN2CCCCC2)c2c1CN(C(=O)c1ccno1)C2 | 26.5 |
| CCN(Cc1cccc2c1OCO2)C(=O)Nc1ccccn1 | -67.3 |
| Cn1cnnc1C1CCN(C(=O)COCc2ccccc2Cl)CC1 | 39.2 |
| CCn1cc(S(=O)(=O)Nc2nc3c(s2)CC(C)CC3)cn1 (configuration not stated) | 11.7 |
| Cc1nc2ccccc2n1Cc1cc(C(=O)N(C)C2CCOCC2)no1 | 37.3 |
| Cc1c(CN2CCCC2c2cncc(CN3CCCC3)n2)cnn1C (configuration not stated) | 12.9 |
| COCC1CN(Cc2sccc2C)Cc2nnn(CC3CC3)c21 (configuration not stated) | -42.9 |
| Cn1ncc2c(N[C@H]3CCCC[C@@H]3O)nc(C(C)(C)C)nc21 | 50.1 |
| O=C(c1ccno1)N1C[C@@H](F)[C@@H](OCc2nc3ccccc3o2)C1 | 56.3 |
| CC(CNC(=O)c1ccc(Cl)cc1I)N1CCCC1 (configuration not stated) | 17.4 |
| CC1(C)[C@@H]2CC=C(CN3CCCn4nc(CCC(=O)O)cc4C3)[C@H]1C2 | 59.1 |
| Cc1ccc(CCNC(=O)Cn2nc(C)n(Cc3ccccc3)c2=O)o1 | 13.6 |
| CC(C)c1nn(C)c(Cl)c1CNCc1ccc(N(C)C)nc1 | 18.85 |
| CN1CC(=O)N(c2ccccc2)CC12CCN(C(=O)c1cnccn1)C2 (configuration not stated) | 29.3 |
| COC(=O)CC(C)(C)CC(=O)N1CCC(C(F)(F)F)CC1 | 24.6 |
| Cc1nocc1C(=O)N1CCCC2(CCN(c3ccsc3)C2=O)C1 (configuration not stated) | -107 |
| COCC[C@]1(O)CCN(Cc2nc(C)c(C)s2)C[C@H]1C | -47.4 |
| Cn1cnc2c1C(COCC1CCOCC1)CN(C1CCOCC1)C2 (configuration not stated) | -0.569 |
| CS(=O)(=O)c1ccc(CN2CCCCC2c2ccc(F)cc2)cc1 (configuration not stated) | 32.8 |
| COCCS(=O)(=O)Cc1nnnn1-c1ccccc1 | 26.9 |
| CNC(=O)COC1COC2(CCN(Cc3ccncc3F)CC2)C1 (configuration not stated) | 59.3 |
| O=C(c1cscn1)N1CCC2(COc3ncccc3S(=O)(=O)N2)C1 (configuration not stated) | 48.2 |

| SMILES | INHIBITION [%] |
| --- | --- |
| CCCS(=O)(=O)N1Cc2nccn2CC(Cn2cncn2)C1 (configuration not stated) | -23.1 |
| COc1ccc(CS(=O)(=O)CC(=O)NCc2ccccc2F)cc1F | 40.3 |
| O=C(N1CCCC1)N1CCOCC2(C1)CN(c1ccccc1)C(=O)CO2 (configuration not stated) | -1.36 |
| COCCN1CCC2(CCCN(c3ncccn3)C2)C1 (configuration not stated) | 48.3 |
| COCCN1CCc2cc(C(=O)O)c(NCC3CC3)nc2CC1 | -17.2 |
| Cc1ccnc(C2(C)CCCN2S(=O)(=O)c2ccccc2)n1 (configuration not stated) | 45.55 |
| CC(C)c1nc(CN(C)C(=O)[C@H](N)Cc2ccc(Cl)cc2)cs1 | 17.2 |
| NC1CCCN(Cc2cccc(C(F)(F)F)c2)C1=O (configuration not stated) | 57.2 |
| Cc1noc(Cl)c1CCC(=O)N1CCN(c2ccccc2)CC1 | 26.5 |
| CN1CCOC(C(=O)Nc2ccc3c(c2)nc(C(C)(C)C)n3C)C1 (configuration not stated) | 93.9 |
| CCC(=O)N1CCC2(CC1)CN(C(C)=O)c1ccc(C)cc12 | -47.5 |
| Cc1ccc(CN2CC[C@@H]3OCCN(Cc4ccncc4)[C@H]3CC2)s1 | 58.3 |
| CC1c2ncc(Cn3cccn3)n2CCN1S(C)(=O)=O (configuration not stated) | 43 |
| Cc1cc2nc(C(C)C)cc(N(C)CC3CCN(C(C)C)C3)n2n1 (configuration not stated) | 27.6 |
| CCc1ccc(C(=O)N2CCC(c3nncn3CC)CC2)cc1 | -3.16 |
| O=C(NCc1ccco1)[C@H]1COC[C@H]2CN(Cc3ccoc3)C[C@H]21 | 25.2 |
| Cc1c(F)cccc1S(=O)(=O)NCCN | 4.3 |
| CN(CCSc1ccccc1)C(=O)c1cn2c(n1)CNCC2 | 66.5 |
| Fc1ccccc1CN1CCCC2(CCN(c3ncccn3)C2)C1 (configuration not stated) | 74.9 |
| CN1CCN(CC2(O)CCN(C(=O)CCc3ccccc3F)C2)CC1 (configuration not stated) | 16.705 |
| CCCc1nc(CN(CCO)Cc2cc(Br)ccc2F)no1 | 39.4 |
| CC(=O)N1CCCCC[C@@H]2[C@@H]1[C@H](c1cccc(F)c1)CN2C(C)=O | 20.1 |

| SMILES | INHIBITION [%] |
| --- | --- |
| O=C1CCC2(CCCN(C(=O)Cc3cccnc3)C2)N1 (configuration not stated) | 0.112 |
| CN1CCOC(C(=O)Nc2ccc3c(c2)nc(C2CC2)n3C)C1 (configuration not stated) | 60.8 |
| CCN1CCC(NC(=O)CN2CCc3c(nc(C4CC4)n3C)C2)CC1 | 24.8 |
| CN1CCN(C(CNC(=O)CCn2cccn2)c2cccs2)CC1 (configuration not stated) | 31.2 |
| Nc1c(N2CCOCC2)ncnc1N1CCOCC1 | 50 |
| CNC(=O)Cc1ccc(-n2ccnc2-c2cccc(C(=O)O)c2)cc1 | 15.6 |
| CCC1CCC(CNC(=O)c2c[nH]c(=O)c(Cl)c2)CC1 (configuration not stated) | 4.35 |
| Cc1noc(C)c1CN1CCOCC12CCN(c1nccs1)CC2 | 67.5 |
| CCC(C(=O)N(Cc1ccccn1)C1CCCCC1)n1cccn1 (configuration not stated) | 72.1 |
| CC(C)Cn1ncc(C(=O)O)c1C1CC1 | 14.3 |
| COc1cccc(CC(=O)N2CCC3(CC2)OCCCC3O)c1OC (configuration not stated) | 69.7 |
| O=c1oc(-c2ccc(F)cc2)nn1CN1CCN(CC2CC2)CC1 | 30.6 |
| CCc1nc(Cn2nc(COC)oc2=O)cs1 | 49.9 |
| CCC(=O)Nc1nnc2n(Cc3cccc(OC)c3)[nH]c(C)c1-2 | -31 |
| CN(C)C(=O)N1CC2(CCOCC2)c2cc(NC(=O)CCO)ccc21 | 45.2 |
| Nc1c(N2CCCCC2)ncnc1N1CCOCC1 | 10.5 |
| CNC(=O)Cc1noc(Cc2ccc3c(c2)CCCC3)n1 | 15.9 |
| CNC(=O)CNC(=O)NCc1cc2c(s1)CCC(C)(C)C2 | 26.1 |
| CCN(C)C(=O)c1cccc(S(=O)(=O)NCCc2nc(C)cc(=O)[nH]2)c1 | 45.2 |
